Results published in PubChem BioAssay (NCATS).
Inconclusive results are not listed. Calls of active or inactive are those of the source. The call rests on the fitted dose curve; in most records, active means well fitted activation curve with a large enough effect in the main read-out, with a control signal flat (not every such curve was filed as active); inconclusive means small, poorly fitted or top-dose-only effect, or effect the other way, or a change in a side signal; inactive means flat fitted curve, though single readings scatter.

biological target: 3',5'-cyclic-AMP phosphodiesterase 4B (Homo sapiens) (UniProt Q07343); experiment: qHTS Assay for Inhibitors of PDE-IV (AID 607); conditions: HEK293 ACTOne CNG channel cells, membrane potential fluorescence; series mostly up to 22.9 µM
Text: NIH Chemical Genomics Center [NCGC]
NIH Molecular Libraries Screening Centers Network [MLSCN]
The cyclic nucleotide phosphodiesterases (PDEs) are proteins that catalyze hydrolysis of 3', 5'-cyclic nucleotides, such as cyclic adenosine monophosphate (cAMP) and cyclic guanosine monophosphate (cGMP), to their corresponding 5'-nucleotide monophosphates. These enzymes play an important role in controlling cellular concentrations of cyclic nucleotides and have a central role in a variety of intracellular signaling events. cAMP PDEs are emerging as a promising class of drug targets in asthma and cardiovascular disease therapeutic areas.
There are no commercially available cell-based screening assays for PDE inhibitors: currently biochemical assays are done using pure substrates (cAMP or cGMP) and purified recombinant PDE enzymes. As with other biochemical screens on intracellular targets, false positives and false negatives may result from issues involving cell membrane permeability, cellular metabolism, and the like.
Here we report the development of a cell-based screening assay for cAMP phosphodiesterase (PDE) inhibitors. The assay is based on the BD ACTOne# technology (BD Biosciences) which utilizes a modified cyclic nucleotide-gated channel (CNG) to monitor intracellular cAMP changes in live cells. The CNG channel is localized on the plasma membrane, and opens when the intracellular cAMP level increases, resulting in ion flux and cell membrane depolarization. The influx of cations through the CNG channel can be quantified using membrane potential (MP) dyes. We modified the BD ACTOne technology to allow the detection of PDE inhibitors, and performed an inhibitor screen for PDE-IV, which is expressed endogenously in HEK293 cells. We optimized this assay in homogeneous 1536-well plate assay format for high throughput screening.
NCGC Assay Protocol Summary:
The medium contained 10% FBS (Invitrogen), 2 mM L-glutamine, and 250 ug/ml G418 (Cellgro) and 1 ug/ml puromycin (Clontech). ACTOneTM parental cells (BD Biosciences) were maintained in the same medium without puromycin.
The activity of the CNG channel was measured by BD ACTOneTM membrane potential dye kit (BD Biosciences). Forskolin, a positive control for cAMP activation and RO 20-1724, a PDE inhibitor, were both purchased from Sigma and solublized in DMSO.
Sequence,Parameter,Value,Description
1,Reagent,3 uL,1000 cells/well 1536 TC treated Black plate
3,Compound,0.5 uL,Kalypsys dispense RO 20-1724 100 uM final [A]
4,Reagent,3 uL,BD membrane potential dye
6,Compound,23 nL,Final concentration was 0.7nM to 22.9uM
8,Detector,EX 535 / EM 590 [B],Envision
Footnotes: [A] The stock 2 mM RO 20-1724 PDE inhibitor was made in 10 % DMSO. Parental cell line received 10 uM forskolin + 100 uM RO. [B] Envsion settings: Bottom Excitation 535/20 nm top emission 590/20, gain of 150 and 5 flashes per well.
Keywords: PDE, PDE-IV, cytotoxicity, flourescence, MLSMR, MLSCN, NIH Roadmap, qHTS, NCGC

3',5'-cyclic-AMP phosphodiesterase 4B (Homo sapiens), sequence (Q07343 whole entry, looked up): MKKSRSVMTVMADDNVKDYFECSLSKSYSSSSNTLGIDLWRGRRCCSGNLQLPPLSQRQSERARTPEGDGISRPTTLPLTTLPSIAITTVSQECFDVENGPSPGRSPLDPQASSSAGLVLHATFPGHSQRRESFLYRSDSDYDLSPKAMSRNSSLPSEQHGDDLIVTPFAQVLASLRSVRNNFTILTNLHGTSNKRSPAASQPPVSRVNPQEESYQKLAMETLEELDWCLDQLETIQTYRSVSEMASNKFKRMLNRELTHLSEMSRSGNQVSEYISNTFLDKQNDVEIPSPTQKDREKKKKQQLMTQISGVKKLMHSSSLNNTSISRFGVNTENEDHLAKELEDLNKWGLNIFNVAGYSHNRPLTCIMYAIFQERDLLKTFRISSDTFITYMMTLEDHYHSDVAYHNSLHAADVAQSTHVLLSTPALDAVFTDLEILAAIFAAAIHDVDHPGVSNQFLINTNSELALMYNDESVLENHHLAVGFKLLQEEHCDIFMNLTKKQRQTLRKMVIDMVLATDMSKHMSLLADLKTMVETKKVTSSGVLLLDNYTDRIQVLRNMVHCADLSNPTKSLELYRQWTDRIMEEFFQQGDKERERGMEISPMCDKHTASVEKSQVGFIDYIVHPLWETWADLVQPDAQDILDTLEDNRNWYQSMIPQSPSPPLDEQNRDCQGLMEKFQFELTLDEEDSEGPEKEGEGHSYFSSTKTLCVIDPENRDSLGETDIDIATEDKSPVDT

Potency, inactive:
CCOC(=O)Cn1c(C(F)(F)F)nc2nc(Cl)c(Cl)nc21
COc1cccc2c1[C@H](CO)N1[C@H](C#N)[C@@H]3C[C@H](C(=O)O)[C@@H]([C@@H]1C2)N3C
Nc1c2c(nc3ccccc13)CCC[C@H]2O
C[C@@]12CC[C@@H]3[C@H](CCC4=CC(=O)CC[C@]43C)[C@@H]1CC[C@@H]2C(=O)Cn1cnc2c(=S)nc[nH]c21
O=C(O)CCC/C=C\C[C@H]1[C@@H](/C=C\[C@@H](O)C2Cc3ccccc3C2)[C@H](F)C[C@H]1O
O=[N+]([O-])c1cccc(/C=N\NC2=CS(=O)(=O)C=C2)c1
O=C(O)[C@H](CCc1ccccc1)N1C(=O)c2ccccc2C1=O
c1ccc(CCN2CCN=C2Cc2ccccc2)cc1
CC1(C)[C@@H]2CC[C@]1(C)[C@@H](OC(=O)CSC#N)C2
O=C(O)c1cc(-c2ccc(-c3ccc(-c4cc(C(=O)O)c5cc(Cl)ccc5n4)cc3)cc2)nc2ccc(Cl)cc12
O=C(O)[C@@H]1[C@@H](C(=O)Nc2ncccn2)[C@@H]2C=C[C@@H]1O2
Cc1ccc(C2=C(Cl)C(=O)C(c3ccc(C)cc3)=C(Cl)C2=O)cc1
O=C(O)CS(=O)c1ccc2c3c(cccc13)C(=O)c1ccccc1-2 (stereo not given)
O=C(O)CSC1=NCCN1
NC1=N[C@H](c2ccc(Cl)cc2)N(c2ccc(S(N)(=O)=O)cc2)C(N)=N1
Cc1c(Cl)c(S(N)(=O)=O)cc(S(N)(=O)=O)c1NC(=O)c1ccc(Cl)cc1
Cn1c(=S)c2[nH]c(SCCN3CCCC3)nc2n(C)c1=O
Cc1cc(O)c(-c2cc(O)c(C)cc2O)cc1O
O[C@H](CN1CCN(c2cccc(Cl)c2)CC1)C(c1ccccc1)c1ccccc1
NS(=O)(=O)c1cc2c(cc1Cl)=NC(CCC(=O)O)=NS=2(=O)O
NS(=O)(=O)c1ccc(N=C2C(=O)Nc3ccccc32)cc1
Cc1nc2cnc(N3CCNCC3)nc2n(-c2ccccc2)c1=O
CC(C)Cn1cnc2c(SCc3ccccn3)nc(N)nc21
CCN(CCO)C[C@H]1CCC[C@H]2CCCC[C@@H]21
O=C(O)c1[nH]c2c([N+](=O)[O-])cc([N+](=O)[O-])cc2c1C(=O)O
O=C(O)C(Cl)(c1ccccc1)c1ccccc1
O=C1O/C(=C\Br)CC[C@@H]1c1cccc2ccccc12
OC[C@@H]1CCC[C@H](n2cnc3c(=S)nc[nH]c32)O1
NCCSS(=O)(=O)CCN
NCc1ccc(C(=O)O)cc1
Cc1c(Cl)cc(C(C)(C)C)c(O)c1Cc1c(C)c(Cl)cc(C(C)(C)C)c1O
CN(C)CCNc1nc2c(c(=O)n(C)c(=O)n2C)n1C
O=C1c2ccccc2C(O)(O)[C@@]1(O)[C@]1(O)C(=O)c2ccccc2C1(O)O
NCCNCC1CCNCC1
Nc1ccc(S(=O)(=O)c2ccc(NC(=O)c3cccnc3)cc2)cc1
N#C[C@@H](N=Nc1ccccc1C(=O)O)C(N)=O
COc1c2c(nc3ccccc13)O[C@@H]([C@@](C)(O)CO)C2
NC1=C(O)C(=O)[C@H](c2c[nH]c3ccc(OCc4ccccc4)cc23)O1
CC(C)(C)OC(=O)[C@H]([C@@H]1N[C@@H](C(=O)O)C(C)(C)S1)N1C(=O)c2ccccc2C1=O
O=C(O)C(Cc1ccccc1)Cc1ccccc1
